Results from PubChem BioAssay.
Unmarked numbers belong to inactive results. For some assays here: Results with a measured potency or affinity are listed apart. The source made the active and inactive calls. Unless noted, the rule behind the calls is not given here.

Columns and labels:
[1] = antimalarial activity against Dd2 strain (AID 2302;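 active = growth inhibition above 50% at the single 2 µM test dose, taken to imply half-maximal potency below 2 µM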;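 note: 0% = DMSO untreated growth and 100% = chloroquine plus artemisinin killed control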); details: P. falciparum Dd2 in RBCs, LDH growth readout, 72 h; at 2 µM; active compounds read high
[2] = HepG2 cytotoxicity, primary screen, cytotoxicity control for P. falciparum antimalarial project, cell-based, ATP luminescence (AID 2303;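 active = inhibition above 50%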;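 note: 0% = DMSO wells and 100% = digitonin-killed cells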); details: HepG2 viability, 24-48 h, at 10 µM, active compounds read high
[3] = molecular target: L-lactate dehydrogenase (Plasmodium falciparum (isolate CDC / Honduras)) (UniProt Q27743); assay: PfLDH activity inhibition – cell lysate, 3D7 strain, counter-screen for P. falciparum growth inhibition project (AID 2304);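 note: 0% = vehicle and 100% = reference inhibitor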; details: P. falciparum 3D7 crude extract, LDH APAD/NBT absorbance; at 2 µM; active compounds read high
Chain of L-lactate dehydrogenase (Plasmodium falciparum (isolate CDC / Honduras)) (Q27743 whole entry, looked up): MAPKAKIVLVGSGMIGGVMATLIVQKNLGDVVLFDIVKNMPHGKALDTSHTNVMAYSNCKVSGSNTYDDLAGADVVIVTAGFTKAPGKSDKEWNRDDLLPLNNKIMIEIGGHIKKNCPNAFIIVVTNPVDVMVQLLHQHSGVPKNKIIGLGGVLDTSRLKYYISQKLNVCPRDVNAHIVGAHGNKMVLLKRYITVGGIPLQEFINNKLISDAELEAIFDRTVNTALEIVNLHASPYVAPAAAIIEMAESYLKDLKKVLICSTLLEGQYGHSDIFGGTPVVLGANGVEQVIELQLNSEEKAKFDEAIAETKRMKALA

[4] = inhibition of 3D7 malaria parasite growth – strain 3D7 (AID 2306);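 note: 0% = DMSO wells and 100% = chloroquine plus artemisinin control wells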; details: P. falciparum 3D7 erythrocytic growth, LDH absorbance, 72 h; at 2 µM; active compounds read high
[5] = molecular target: Calcium-dependent protein kinase 1 (Plasmodium falciparum (isolate 3D7)) (UniProt P62344); assay: PfCDPK1 kinase inhibitors, biochemical, TCAMS library (AID 1159585; cut-off not given, nearly all actives have IC50 up to about 0.98 µM;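 note: inhibitors leave more ATP so luminescence rises with inhibition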); details: recombinant PfCDPK1, Kinase-Glo ATP depletion luminescence
Chain of Calcium-dependent protein kinase 1 (Plasmodium falciparum (isolate 3D7)) (P62344 whole entry, looked up): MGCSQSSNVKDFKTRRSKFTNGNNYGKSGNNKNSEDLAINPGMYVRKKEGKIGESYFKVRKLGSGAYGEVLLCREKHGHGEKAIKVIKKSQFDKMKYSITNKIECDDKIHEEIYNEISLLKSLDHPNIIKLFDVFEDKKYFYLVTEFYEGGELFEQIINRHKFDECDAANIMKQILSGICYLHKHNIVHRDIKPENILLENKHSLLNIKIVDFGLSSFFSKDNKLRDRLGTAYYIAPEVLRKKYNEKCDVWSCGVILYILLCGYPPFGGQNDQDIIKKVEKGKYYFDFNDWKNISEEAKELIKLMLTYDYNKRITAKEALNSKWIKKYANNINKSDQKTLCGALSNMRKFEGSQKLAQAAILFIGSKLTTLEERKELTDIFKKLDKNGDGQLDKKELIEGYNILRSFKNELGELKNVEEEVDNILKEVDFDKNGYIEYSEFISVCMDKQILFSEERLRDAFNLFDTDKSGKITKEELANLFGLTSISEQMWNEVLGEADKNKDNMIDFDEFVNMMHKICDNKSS

[6] = molecular target: Plasmodium falciparum protein kinase 6 (PK6, PF3D7_1337100) (UniProt Q8IDW1); assay: PfPK6 kinase inhibitors, biochemical, TCAMS library (AID 1159586); details: recombinant PfPK6, Kinase-Glo ATP depletion luminescence
Chain of Plasmodium falciparum protein kinase 6 (PK6, PF3D7_1337100) (Q8IDW1 1-305): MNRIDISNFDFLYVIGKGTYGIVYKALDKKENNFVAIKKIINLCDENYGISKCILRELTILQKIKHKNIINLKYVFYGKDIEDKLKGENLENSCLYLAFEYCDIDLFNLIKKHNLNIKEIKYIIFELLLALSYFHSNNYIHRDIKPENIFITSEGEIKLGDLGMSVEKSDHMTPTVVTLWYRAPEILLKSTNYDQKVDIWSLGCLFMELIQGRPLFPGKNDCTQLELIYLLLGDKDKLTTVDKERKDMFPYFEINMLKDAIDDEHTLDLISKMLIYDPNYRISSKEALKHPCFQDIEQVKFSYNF

[7] = molecular target: Protein kinase 7 (PK7), Plasmodium falciparum 3D7 (PF3D7_0213400) (UniProt Q7YTF7); assay: inhibition of Plasmodium PK7 catalytic activity – biochemical, TCAMS antimalarial set, Kinase-Glo luminescence (AID 1159587); details: recombinant PfPK7, Kinase-Glo ATP depletion luminescence
Chain of Protein kinase 7 (PK7), Plasmodium falciparum 3D7 (PF3D7_0213400) (Q7YTF7 1-343): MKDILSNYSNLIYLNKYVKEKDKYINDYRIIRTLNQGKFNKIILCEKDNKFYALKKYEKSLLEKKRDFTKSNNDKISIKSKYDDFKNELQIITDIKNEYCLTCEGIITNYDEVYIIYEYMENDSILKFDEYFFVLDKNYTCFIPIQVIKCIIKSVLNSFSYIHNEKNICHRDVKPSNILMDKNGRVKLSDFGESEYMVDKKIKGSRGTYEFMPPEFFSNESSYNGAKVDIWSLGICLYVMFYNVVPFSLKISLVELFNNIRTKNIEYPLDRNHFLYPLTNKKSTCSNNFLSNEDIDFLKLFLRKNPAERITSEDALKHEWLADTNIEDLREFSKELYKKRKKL

[8] = molecular target: Calcium-dependent protein kinase 4 (Plasmodium falciparum (isolate 3D7)) (UniProt Q8IBS5); assay: PfCDPK4 kinase inhibitors, biochemical, TCAMS library (AID 1159588; cut-off not given, nearly all actives have IC50 up to about 0.91 µM); details: recombinant PfCDPK4, Kinase-Glo ATP depletion luminescence
Chain of Calcium-dependent protein kinase 4 (Plasmodium falciparum (isolate 3D7)) (Q8IBS5 whole entry, looked up): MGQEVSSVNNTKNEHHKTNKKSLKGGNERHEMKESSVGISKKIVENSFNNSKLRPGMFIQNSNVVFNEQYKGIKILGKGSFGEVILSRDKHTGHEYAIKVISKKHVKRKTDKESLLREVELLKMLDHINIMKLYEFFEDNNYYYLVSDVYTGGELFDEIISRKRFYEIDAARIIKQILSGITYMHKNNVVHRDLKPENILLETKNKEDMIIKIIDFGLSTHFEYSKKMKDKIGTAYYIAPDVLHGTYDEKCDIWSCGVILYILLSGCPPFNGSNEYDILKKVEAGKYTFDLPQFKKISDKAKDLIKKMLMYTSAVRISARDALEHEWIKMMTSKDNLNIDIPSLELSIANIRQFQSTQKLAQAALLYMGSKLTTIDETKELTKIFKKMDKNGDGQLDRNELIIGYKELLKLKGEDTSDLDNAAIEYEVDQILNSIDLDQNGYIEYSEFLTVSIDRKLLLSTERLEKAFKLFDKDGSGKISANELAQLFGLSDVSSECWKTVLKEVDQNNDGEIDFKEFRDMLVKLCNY

Structure (SMILES) | growth inhibition [1] | inhibition [2] | inhibition [3] [%] | growth inhibition [4] | outcome [5] | outcome [6] | outcome [7] | outcome [8]
O=C(CCCCCCc1ccccc1)Nc1ccc2nc3c(c(NCc4ccccc4)c2c1)CCCC3 | 98% (active) | 19% | -3 | 101% (active) | inactive | inactive | inactive | inactive
Clc1cccc(C=NNc2nc(Nc3ccccc3)nc(Nc3ccccc3)n2)c1 | 15% | -5% | -4 | 92% (active) | inactive | inactive | inactive | inactive
CCCCCCC(N)c1ccc(OCCCOc2ccc(C(N)CCCCCC)cc2)cc1 (stereo not given) | 70% (active) | 100% (active) | 1 | 88% (active) | inactive | inactive | inactive | inactive
CCCCCc1ccc(N2C(N)=NC(N)=NC2(C)C)cc1 | 1% | 59% (active) | -6 | 95% (active) | inactive | inactive | inactive | inactive
COc1cc2nccc(Nc3ccc4c(cnn4Cc4cccc(F)c4)c3)c2cc1OC | 99% (active) | 29% | -6 | 101% (active) | inactive | inactive | inactive | inactive
CN(C)CCOc1ccc(NC(=O)NC(C)(C)c2nc(-c3ccc(Cl)c(O)c3)c(-c3ccncc3)[nH]2)cc1 | 98% (active) | 22% | 5 | 98% (active) | inactive | inactive | inactive | inactive
COc1ccc(C2C(C(=O)Nc3cc(Cl)c(OC)cc3OC)c3ccccc3C(=O)N2C)cc1 (stereo not given) | 98% (active) | 14% | 4 | 101% (active) | inactive | inactive | inactive | inactive
FC(F)(F)c1cnc(Sc2nnc(-c3ccncc3)o2)c(Cl)c1 | 96% (active) | 10% | 1 | 96% (active) | inactive | inactive | inactive | inactive
N#Cc1ccc(CCNc2nccc(-c3cccc(CN4CCNCC4)c3)n2)cc1 | -3% | 5% | 3 | 83% (active) | inactive | inactive | inactive | inactive
COc1ccc(-c2ccccc2OCCCNc2nc(NCCc3ccc(O)cc3)nc(N3CCNCC3)n2)cc1 | 3% | 36% | -1 | 99% (active) | inactive | inactive | inactive | inactive
Cc1cc(NN=Cc2ccccc2[N+](=O)[O-])c2ccccc2n1 | 100% (active) | 10% | -2 | 100% (active) | inactive | inactive | inactive | inactive
Cn1cncc1C(=O)Nc1cccc(-c2ccc(-c3nc4ccc(F)cc4[nH]3)s2)c1 | 27% | -9% | 1 | 99% (active) | inactive | inactive | inactive | inactive
COc1ccc(CNC(=O)c2cnc3cc(-c4c(C)noc4C)ccc3c2Nc2ccccc2C(C)(C)C)cc1 | 69% (active) | 9% | 0 | 99% (active) | inactive | inactive | inactive | inactive
CCNc1cc(C)nc(Nc2ccc(NC(=O)c3c(F)cccc3Cl)cc2)n1 | 89% (active) | 49% | -4 | 102% (active) | inactive | inactive | inactive | inactive
Cn1nc2ccc3ccccc3c2nc1=N | 85% (active) | 100% (active) | -4 | 91% (active) | inactive | inactive | inactive | inactive
Cc1cc(C)c(C(=O)Nc2n[nH]c3nnc(-c4cccc(F)c4F)cc23)c(C)c1 | -4% | -2% | -4 | 90% (active) | inactive | inactive | inactive | inactive
Oc1ccc(CCCNc2nc(NCc3cccc4ccccc34)nc(N3CCNCC3)n2)cc1 | 4% | 9% | -1 | 100% (active) | inactive | inactive | inactive | inactive
CN(C)CCCNC(=O)c1ccccc1Sc1ccccc1C#N | 3% | 11% | 2 | 89% (active) | inactive | inactive | inactive | inactive
COc1ccc(CN2CCC(CN3CC4(OC3=O)c3ccccc3-c3ccccc34)C2)c(O)c1 (stereo not given) | 79% (active) | 22% | -7 | 101% (active) | inactive | inactive | inactive | inactive
CCOc1cc(C)ccc1C1CCN(CCCCNC(=O)c2ccc(NC(=O)c3cc(Cl)cc(Cl)c3)cc2)CC1 | 78% (active) | 4% | -5 | 99% (active) | inactive | inactive | inactive | inactive

Structure (SMILES) | growth inhibition [1] | inhibition [2] | inhibition [3] [%] | growth inhibition [4] | outcome [5] | outcome [6] | outcome [7] | outcome [8]
CC(CN)OCn1cnc2c(N)ncnc21 (stereo not given) | 3% | 17% | 4 | 95% (active) | inactive | inactive | inactive | inactive
OCCN1CCN(c2ccc(Nc3ccnc4cc5ccccc5cc34)cc2)CC1 | 100% (active) | 98% (active) | -1 | 100% (active) | inactive | inactive | inactive | inactive
c1ccc(-c2cc(NCCCCCCCCNc3cc(-c4ccccc4)nc4ccccc34)c3ccccc3n2)cc1 | 72% (active) | 36% | 1 | 101% (active) | inactive | inactive | inactive | inactive
CCCOc1cc(Cc2cnc(N)nc2N)cc(OC)c1OC | 1% | 21% | 8 | 85% (active) | inactive | inactive | inactive | inactive
O=C(Nc1ccc(OC2CCN(Cc3ccc(F)cc3)C2)c(Cl)c1)c1ccco1 (stereo not given) | 97% (active) | 9% | -2 | 96% (active) | inactive | inactive | inactive | inactive
COc1ccc(C(=O)Nc2ccc(Nc3nc(C)cc(N(C)C)n3)cc2)c(OC)c1 | 72% (active) | 34% | 0 | 100% (active) | inactive | inactive | inactive | inactive
CN1CCN(CC(=O)Nc2ccc(-c3ccc(-c4nc5ccc(C(F)(F)F)cc5[nH]4)s3)cc2)CC1 | 73% (active) | 84% (active) | 5 | 102% (active) | inactive | inactive | inactive | inactive
N#Cc1ccc2c(c1)CCN(CCC1CCC(NC(=O)/C=C/c3ccc(F)c4ccccc34)CC1)CC2 (stereo not given) | 19% | 29% | -2 | 95% (active) | inactive | inactive | inactive | inactive
CN(C)CCC=C1c2ccccc2Sc2c(O)cc(Cl)cc21 | 80% (active) | 8% | -9 | 100% (active) | inactive | inactive | inactive | inactive
COc1ccc2cc(-c3nc(-c4c(Cl)cccc4Cl)[nH]c3-c3ccnc(NCCC4CCCN4C)c3)ccc2c1 (stereo not given) | 82% (active) | 11% | 2 | 100% (active) | inactive | inactive | inactive | inactive
COc1cc(-c2cnc(N)c(-c3nc4ccccc4[nH]3)c2)cc(OC)c1OC | 57% (active) | 59% (active) | 7 | 101% (active) | inactive | inactive | inactive | inactive
O=S(=O)(c1ccc2ccccc2c1)N1CCCN(Cc2ccc(OCCCN3CCCCC3)cc2)CC1 | 11% | 43% | -3 | 98% (active) | inactive | inactive | inactive | inactive
COc1cc(C)nc2ccc(NC(=O)c3cc(C(F)(F)F)cc(C(F)(F)F)c3)cc12 | 99% (active) | 16% | 0 | 101% (active) | inactive | inactive | inactive | inactive
COc1ccc2nccc([C@@H](O)CN3CCC(NCCOc4ccc(F)cc4Cl)CC3)c2c1 | 85% (active) | 1% | 3 | 99% (active) | inactive | inactive | inactive | inactive
Nc1nccc2ccc(-c3ccc(NC(=O)Nc4cc(C(F)(F)F)ccc4F)cc3)cc12 | 100% (active) | 99% (active) | -3 | 101% (active) | inactive | inactive | inactive | inactive
Fc1ccc(CNc2nc(-c3ccc(F)c(C(F)(F)F)c3)n(-c3cccc(C(F)(F)F)c3)n2)cc1 | 80% (active) | 0% | -1 | 95% (active) | inactive | inactive | inactive | inactive
Cc1ccc(Oc2ncccc2C(=O)Nc2cccc3cccnc23)c(C)c1 | 76% (active) | -13% | 0 | 99% (active) | inactive | inactive | inactive | inactive
O=C(/C=C/c1ccc(Cl)c(Cl)c1)NCCCCCN1CCN(C(=O)Nc2ccc(OC(F)F)cc2)CC1 | -2% | 20% | 4 | 99% (active) | inactive | inactive | inactive | inactive
CC(C)(C)c1ccccc1OC(=O)c1ccccc1 | 2% | -4% | 0 | 95% (active) | inactive | inactive | inactive | inactive
Cc1cc(NC(=O)c2ccco2)ccc1OC1CCN(Cc2ccc(F)cc2)CC1 | 93% (active) | 4% | -2 | 96% (active) | inactive | inactive | inactive | inactive
